# Assay results taken from PubChem BioAssay AID489018 (Southern Research Specialized Biocontainment Screening …, 2010).
# In all, about 2,300 compounds went through this assay and about 350 (15%) were called active. How the calls were made is not given here. Not all results are given here. Measured potencies and affinities stand elsewhere.
# Assay: HepG2 cell cytotoxicity, dose response, cytotoxicity control for non-replicating M. tuberculosis project (AID 489018);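 further: HepG2 human liver cells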
# Conditions: series mostly up to 20 µM
row,Structure (SMILES),outcome
1,Cc1nnc(N/N=C/c2ccc(Br)cc2)n1N,inactive
2,O=C(c1ccccc1)c1nc[nH]c1C(=O)Nc1ccccc1,inactive
3,COC(=O)C(O)(c1ccc(NC(=S)NC(=O)c2ccccc2)cc1)C(F)(F)F (stereo not drawn),inactive
4,O=C(N=Nc1c(O)[nH]c2ccc(Br)cc12)c1ccccc1-n1cccc1,inactive
5,O=C(Oc1ccccc1)c1ccc(NC(=O)c2ccco2)cc1,inactive
6,O=C1NC(=O)C(=Cc2ccc(Oc3ccc([N+](=O)[O-])cc3)cc2)C(=O)N1,inactive
7,c1ccc2sc(SCc3ccc(-c4nnco4)cc3)nc2c1,inactive
8,CCCCNC(=O)Nc1nnc(-c2ccc(Cl)cc2)o1,inactive
9,CC(NC(=O)c1cc([N+](=O)[O-])cc([N+](=O)[O-])c1)c1ccc(-n2ccnc2)cc1 (stereo not drawn),inactive
10,Cc1cccc(OCCN2CSC(=S)N(C)C2)c1,inactive
11,COc1cc(CNC2CCCC2)cc(Cl)c1OCc1ccc(F)cc1,inactive
12,Clc1cccc(CNCCNCc2cccc(Cl)c2)c1,inactive
13,Clc1ccc(OCCCNCc2ccccc2)c2ccccc12,inactive
14,COC(=O)C1CC(=O)N(c2ccc(OCc3ccccc3Cl)cc2)C1 (stereo not drawn),inactive
15,COc1cc(CNCCc2ccccc2)cc(Br)c1OCC(=O)Nc1ccccc1C,inactive
16,Clc1ccc(Cl)c(OCCCCNCc2ccccc2)c1,inactive
17,N#C/C(N=Nc1ccccc1O)=N\Nc1ccccc1O,inactive

row,Structure (SMILES),outcome
1,O=C(OCC#CCSc1nc2ccccc2o1)c1ccco1,inactive
2,O=C(CCNc1ccc(Cl)cc1)c1cccs1,inactive
3,O=C(N/N=C/c1ccccn1)c1cccc(S(=O)(=O)Nc2ccccc2Cl)c1,inactive
4,CC(=O)Nc1nc2ccccc2n1CCOc1ccccc1Cl,inactive
5,COc1cccc2cc(-c3nc4ccccc4o3)c(=O)oc12,inactive
6,NC(=O)c1ccc(N=Cc2ccc([N+](=O)[O-])s2)cc1,inactive
7,CCC(C)(C)c1ccc(OCC(=O)Nc2ccncc2)cc1,inactive
8,Cc1nnc(N/N=C/c2ccc(-c3ccc(Br)cc3)o2)n1N,inactive
9,O=C(Nc1nnc(-c2ccc(Cl)cc2)o1)c1nc2ccccc2s1,inactive
10,Cc1ccc2nc(CCc3nc4ccc(C)cc4[nH]3)[nH]c2c1,inactive
11,O=C(CCNc1ccc(Cl)c(C(F)(F)F)c1)c1ccco1,inactive
12,CN(C)CCNc1c2c(c(C#N)c3nc4ccccc4n13)CCCC2,inactive
13,COc1cccc(-c2cc3nc4c(c(NCC(C)(C)CN(C)C)n3n2)CCCC4)c1,inactive
14,CSc1ccc(CNc2ncc(-c3cccc([N+](=O)[O-])c3)n2C)cc1,inactive
15,CCCCCCCC(=O)NNC(=O)c1ccc(F)cc1,inactive
16,CCCCCCCC(=O)N/N=C(/C)c1c(O)cc(C)oc1=O,inactive
